Pf growth 96h – inhibits malaria parasite growth, 96 h | AID 504834 | 6.9% of 320,000 active | P. falciparum luciferase reporter growth, 96 h | Potency, µM (highest dose often 28.7 µM), for the others: top-dose activity change, negative = inhibition, usual class: inhibitors; further: potency means the concentration at half of the fitted maximal effect; on the % scale 0 is the no-effect control and ±100 the full control effect
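Plates of compound plus infected erythrocytes (2% hematocrit, 0.05% parasitemia final) incubate 96 hours, 37 C, 5% CO2. Detection reagent added; reduced luminescence from the parasites' luciferase reporter flags inhibition.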
Shiga inhibitor – inhibitors of Shiga toxin in Vero cells | Vero cells, Shiga toxin protein synthesis inhibition reporter | inhibition, % at 38.7 µM | 9.2% of 290,000 active | AID 2315; in the data active means inhibition mostly above about 28%, no sharp cut-off; inactive means mostly below about 43%; further: 0% is about no effect
Pf growth 48h – P. falciparum growth inhibition at 48 hours (one generation); P. falciparum luciferase growth in erythrocytes, 48 h; Potency, µM (doses to about 28.7 µM), inactives show at the top dose activity change, negative = inhibition, hits mostly inhibitors; 5.9% of 310,000 active; further: potency means the concentration at half of the fitted maximal effect; on the % scale 0 is the no-effect control and ±100 the full control effect
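Luciferase-expressing parasites in RBCs, 2% Hct / 0.1% parasitemia final; RPMI 1640 + 0.5% Albumax; 37 C, 5% CO2, one generation; luminescence read-out, lower signal = inhibition.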
Cycloheximide cs – affects cycloheximide protein synthesis inhibition readout, counter-screen; cell reporter, cycloheximide protein synthesis inhibition counterscreen; max response, %; 12% of 300,000 active; in the data active means max response mostly above about 13%, no sharp cut-off; inactive means mostly below about 14%; further: read at 38.3 µM for the half of the compounds with a filed dose; 0% is about no effect
Active calls of the source: *; i = inactive; u = inconclusive; x = not tested or not shown; + = active, no number; [ ] = remark or other dose. In the library only some 21% were active in any assay of this set; here they are far more common. Unless noted, the call rests on the fitted dose curve; in most records, active means well fitted inhibition curve with a large enough effect; inconclusive means small, poorly fitted or top-dose-only effect, or another doubt; inactive means no such curve, though single readings can be large or run the other way.

SMILES | Pf growth 96h | Shiga inhibitor | Pf growth 48h | Cycloheximide cs
CC1CCCC/C1=N\NC(=S)NCCc1ccccc1 (stereo not given) | -5.0% | 97.6* | 31.3% | 44.1*
CC(=O)c1cccc(NC(=O)CN2C(=O)COc3ccc(S(=O)(=O)N4CCOCC4)cc32)c1 | 11.7µM* | 22.4 | u | 1.9
COc1ccc(S(=O)(=O)N(CC(=O)NCc2cccnc2)c2ccc(C)cc2)cc1OC | u | -4.0 | -2.9% | -4.2
CC1(C)Oc2ccc(NC(=O)c3ccco3)cc2O1 | -23.6% | 90.8* | 137.9% | 31.6*
CC(C)N1C(=O)C(=O)N(CC(=O)N(C)c2ccccc2)C1=O | 0.3% | x | -20.6% | x
O=C(c1cc(S(=O)(=O)N2CCOCC2)ccc1Cl)N1CCc2ccccc2C1 | 13.6% | -1.1 | u | -0.7
COc1ccccc1C1CC(=O)Oc2ccc(C(C)(C)C)cc21 (stereo not given) | x | i | x | 2.9
COc1cc(NS(=O)(=O)c2c(C)[nH]c(C)c2C(=O)N2CCCCC2)cc(OC)c1OC | 8.4% | 1.5 | u | 8.5
Oc1csc(Cc2nc(-c3ccccc3F)cs2)n1 | -14.7% | 78.1* | 121.7% | 47.1*
CCC(C)(C)C1CCC2(CC1)NC(=O)N(CC(=O)N(C)Cc1ccc3c(c1)OCCO3)C2=O (stereo not given) | -87.6% | x | u | x
CC(=O)Oc1ccc2c(=O)c(/C=N/c3cc(=O)[nH]c(=S)[nH]3)coc2c1 | u | -10.2 | -12.9% | -1.4
COc1ccc(S(=O)(=O)N/N=C(/C)c2ccco2)cc1 | u | 130.2* | 6.4% | 55.6*
O=C(CCN1CCc2ccccc2C1)Nc1cccc(F)c1 | 4.15µM* | 14.0 | 2.3% | -0.8
CCCc1nc(NC(=O)c2ccccc2)nc(NC(=O)c2ccccc2)n1 | u | -3.4 | 13.2% | 3.9
Cc1cnc(NC(=O)CCCc2nc3ccccc3s2)s1 | 34.8% | 13.5 | -12.8% | 3.7
O=[N+]([O-])c1cc(/C=N\O)ccc1Oc1ccc(F)cc1 | -6.1% | 27.4 | 14.1% | 26.8*
Cc1ccc(-c2c[n+]3c(n2-c2ccccc2)CCC3)cc1 | 0.147µM* | -9.3 | 1.47µM* | 1.1
Cn1c(NN=O)nc2ccccc21 | u | 48.5* | 11.7µM* | 28.3*
CCN(CC(=O)Nc1ccc(NC(C)=O)cc1)C(=O)/C=C/c1ccc(S(=O)(=O)N2CCCCCC2)cc1 | 4.65µM* | -10.9 | 3.29µM* | -3.0
Cc1oc(S(=O)(=O)N(C)C)cc1C(=O)Nc1ccc(F)cc1 | 19.3% | -6.8 | 7.2% | -3.3
Cc1cc(C)cc(N(CC(=O)NC2CCCC2)C(=O)CNC(=O)c2cccs2)c1 | -15.9% | -12.1 | -14.4% | -2.8
Cc1cccc(C)c1NC(=S)NCCc1ccc(O)c(O)c1 | -20.1% | -1.8 | 10.4µM* | 6.3
COc1ccc(/C=C/C(=O)O)cc1S(=O)(=O)NCc1cccnc1 | u | 13.5 | -5.0% | -3.2
O=C(NCCCn1ccnc1)C(Cc1ccccc1)N1C(=O)c2ccccc2C1=O (stereo not given) | x | -8.7 | 14.7% | 5.9
CCC(=O)N1CCN(c2ccc(NC(=O)c3ccco3)cc2Cl)CC1 | -1.4% | 38.2 | u | 14.7*
SMILES | Pf growth 96h | Shiga inhibitor | Pf growth 48h | Cycloheximide cs
CCC(CO)NCc1ccc(Br)cc1 (stereo not given) | -0.5% | -6.1 | 9.1% | 2.3
COC(=O)c1nnn(-c2nonc2N)c1CSc1nc2ccccc2s1 | -5.5% | 27.3 | 11.2% | 21.0*
O=C(CSCc1ccc(Cl)cc1)Nc1ccc(S(=O)(=O)N2CCCCCC2)cc1 | 13.1µM* | -6.7 | u | -4.5
C=CCn1c(=NC(=O)c2ccc(S(=O)(=O)N3CCc4ccccc4C3)cc2)sc2cc(S(N)(=O)=O)ccc21 | u | -8.3 | -24.0% | -2.8
CCOC(=O)N1CCN(Cc2nc3cc(NC(=O)c4cccs4)ccc3n2C)CC1 | 0.0% | -5.5 | u | 5.5
Cc1ccc(Nc2nc(N3CCOCC3)c3ccccc3n2)cc1 | 10.4µM* | -17.0 | x | 5.7
O=C(Nc1ccc(Oc2cccc3ccccc23)cc1)c1ccco1 | 16.2% | 44.3 | x | 29.4*
COc1ccccc1C1=NC(c2ccccc2)CN1c1ccccc1 (stereo not given) | 3.7% | 2.2 | 3.1%[0.00184 µM] | -0.9
Cc1csc(NC(=O)CCc2nc3ccccc3s2)n1 | -2.9% | 37.3 | -2.3% | 23.7*
COc1ccc(S(=O)(=O)N2CCc3ccccc32)cc1C(=O)NC1(C)CCS(=O)(=O)C1 (stereo not given) | -21.2% | x | u | x
COCCCn1c(SCc2cccc(C(F)(F)F)c2)nc2cc(OC)c(OC)cc2c1=N | u | -15.1 | u | -5.2
CCOc1ccc2[nH]c(=O)c(CN(Cc3cccs3)C(CC)c3nnnn3C(C)(C)CC)cc2c1 (stereo not given) | x | -9.0 | 0.928µM* | -2.7
O=C(NCC1CCCO1)C1CCCN(S(=O)(=O)c2ccc(Cl)cc2)C1 (stereo not given) | -10.6% | -13.6 | -3.2% | -2.3
CN(C)S(=O)(=O)c1ccc(NC(=O)COC(=O)CC2CC3CCC2C3)cc1 (stereo not given) | 23.4% | -4.1 | 0.0% | -6.0
COc1ccccc1NC(=O)C(C)OC(=O)Cc1ccsc1 (stereo not given) | 14.2% | x | 8.8% | x
N#Cc1cccc(C#N)c1Oc1ccc(N)cc1 | 4.8% | -16.1 | 5.3% | -2.1
CCOC(=O)C1CCN(CC(=O)Nc2ccc(S(=O)(=O)N3CCC(C)CC3)cc2)CC1 | u | -3.8 | u | -0.7
COc1cc(/C=N/NC(=O)c2ccc3c(c2)OCO3)ccc1O | -24.6% | 81.3* | 111.8% | 63.4*
O=C(COc1ccccc1)NC(=S)Nc1cccc2cc(O)ccc12 | u | -4.9 | 11.9% | -1.4
CCOc1ccc(CCNC(=O)CS(=O)Cc2nc(-c3ccc(OC)cc3)oc2C)cc1OCC (stereo not given) | -6.6% | 3.8 | -7.1% | -5.0
Cc1cc(CNC(=O)[C@]2(C(F)(F)F)C[C@H](CCC3CCCCC3)CCCO2)nn1C | x | 12.0 | x | 7.3
COC(=O)C1=C(c2ccc(OCc3ccccc3)cc2)C[C@@H]2CC[C@H]1N2C(=O)NCc1cccc(C(F)(F)F)c1 | 1.85µM* | x | 4.15µM* | x
Cc1cccc(OCC(=O)Nc2cccc(O)c2)c1 | u | + | 223.7% | 29.9*
CCOC(=O)c1c(-c2ccc(C)o2)csc1NC(=O)CSc1ncn[nH]1 | 14.7µM* | -11.8 | x | -3.5
S=C(N/N=C/c1ccc(Br)cc1)N1CCCCC1 | 99.4% | 63.5* | u | 40.0*
SMILES | Pf growth 96h | Shiga inhibitor | Pf growth 48h | Cycloheximide cs
O=C(NCC1CCCO1)c1cccc(S(=O)(=O)Nc2ccc(SC(F)F)cc2)c1 (stereo not given) | -13.3% | x | -17.7% | x
COC(=O)c1cn(NC(=O)C2CCCO2)c(=O)c2ccccc12 (stereo not given) | 11.7µM* | -8.5 | 0.5% | 0.9
COc1cc(OC)c(OC)cc1/C=C1/C(=O)N=C(N)N1C | -31.5%[5.75 µM] | -1.4 | -19.7% | 1.5
Cc1ccccc1C(=O)N1CCC(C(=O)N(C)CCOc2ccccc2)CC1 | -10.4% | -7.4 | u | -3.4
CN(C)c1nc(Nc2ccc(F)cc2)nc(Oc2ccc(F)cc2)n1 | u | 22.7 | 0.0% | -3.1
CCC(=O)N1N=C2C3CCN(CC3)C2C1c1ccc(C)cc1 (stereo not given) | 4.15µM* | 9.8 | 13.7% | -4.4
